High-throughput results: PubChem BioAssay, National Center for Advancing Translational Sciences (NCATS)
The entries come from a sample that favours hits as a whole.
LmPK inh = qHTS Assay for Inhibitors of Leishmania Mexicana Pyruvate Kinase (LmPK); Q27686; purified LmPK, Kinase-Glo ATP luminescence, 1 h; Potency, µM (doses to about 57.5 µM), for inactives: at the highest dose activity change, negative = inhibition, usual class: inhibitors; 290,000 compounds, 0.37% hits; AID 1721, 2009; further: potency means the concentration at half of the fitted maximal effect; on the % scale 0 is the no-effect control and ±100 the full control effect
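0.1 nM LmPK, 0.5 mM PEP, 0.1 mM ADP; 50 mM imidazole pH 7.2, 7 mM MgCl2, 50 mM KCl; 1 h RT. Kinase-Glo luminescence readout, normalized to no-enzyme (full inhibition) and uninhibited wells.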
Tb PYK inh = qHTS of Trypanosoma Brucei Inhibitors | TbPYK enzyme, Kinase-Glo Plus ATP luminescence, 45 min | 410,000 compounds, 0.12% hits | Potency, µM (titrated, usually from 76.8 µM), for inactives: at the highest dose activity, negative = inhibition, most hits filed as inhibitors; further: potency means the concentration at half of the fitted maximal effect; on the % scale 0 is the no-effect control and ±100 the full control effect; nearly all actives have a fitted effect of over 50% in size
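Screened from lowest to highest concentration, compounds were pinned into TbPYK/substrate mixtures, and ADP (130 uM final) was added. Plates sat at room temperature for 45 min prior to Kinase-Glo Plus detection by luminescence.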
Shiga toxin inh = A qHTS for Small Molecule Inhibitors of Shiga Toxin. AID 2315, 2010. 290,000 compounds, 9.2% hits. inhibition, % at 38.7 µM. Vero cells, Shiga toxin protein synthesis inhibition reporter; in the data active means inhibition mostly above about 28%, no sharp cut-off; inactive means mostly below about 43%; further: 0% is about no effect
CHX counter = Cycloheximide Counterscreen for Small Molecule Inhibitors of Shiga Toxin | cell reporter, cycloheximide protein synthesis inhibition counterscreen | max response, % | 300,000 compounds, 12% hits; in the data active means max response mostly above about 13%, no sharp cut-off; inactive means mostly below about 14%; further: read at 38.3 µM for the half of the compounds with a filed dose; 0% is about no effect
Giardia FBPA inh = qHTS Assay for Inhibitors of Fructose-1,6-bisphosphate Aldolase from Giardia Lamblia; A8B2U2; purified Giardia FBPA; Potency, µM (top dose mostly 59.6 µM), inactives show at the highest dose activity, negative = inhibition, actives largely listed as inhibitors; 290,000 compounds, 0.71% hits; AID 2451, 2010; further: potency means the concentration at half of the fitted maximal effect; on the % scale 0 is the no-effect control and ±100 the full control effect; nearly all actives have a fitted effect of over 55% in size
Target sequence (A8B2U2 whole entry, looked up): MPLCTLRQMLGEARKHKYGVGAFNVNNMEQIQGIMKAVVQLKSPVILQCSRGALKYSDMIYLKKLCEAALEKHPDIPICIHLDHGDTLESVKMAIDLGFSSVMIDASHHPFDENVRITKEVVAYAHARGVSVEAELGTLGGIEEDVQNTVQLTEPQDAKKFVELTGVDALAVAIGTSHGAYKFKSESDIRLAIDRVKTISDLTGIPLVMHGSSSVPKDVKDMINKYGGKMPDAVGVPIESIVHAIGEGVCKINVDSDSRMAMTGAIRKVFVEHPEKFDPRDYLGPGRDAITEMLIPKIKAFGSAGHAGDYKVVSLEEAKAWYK
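Giardia FBPA (40 nM reagent) was preincubated 10 min at RT with compound (up to 57.5 uM final), then substrate plus GAPDH/TPI/NAD/arsenate coupling system with diaphorase/resazurin was added; resorufin fluorescence (525/598 nm) was read after 20 min.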
Sm TGR block = qHTS Assay for the Inhibitors of Schistosoma Mansoni Peroxiredoxins; Schistosoma mansoni thioredoxin glutathione reductase (TGR), Q962Y6; 360,000 compounds, 3% hits; Potency, µM (highest dose often 114 µM), for the others: at the top dose activity change, negative = inhibition, hits mostly inhibitors; purified TGR, DTNB reduction, TNB absorbance 405 nm; further: potency means the concentration at half of the fitted maximal effect; on the % scale 0 is the no-effect control and ±100 the full control effect; nearly all actives have a fitted effect of over 60% in size
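TGR 20 nM + NADPH 100 uM (dispensed conc.), cpd preinc 15 min RT; start with NADPH (500 uM addition) then DTNB (15 mM addition). Kinetic TNB absorbance, 405 nm filter. Four-parameter Hill fit across titration.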
* hit, by the source's call; ? = inconclusive; . = no result given; ! = not confirmed by another sample; [ ] = remark or other dose. Unless noted, the call rests on the fitted dose curve; in most records, active means well fitted curve in the direction sought with a large enough effect; inconclusive means small, poorly fitted or top-dose-only effect, or another doubt; inactive means no such curve, though single readings can be large; an effect the other way counts as inactive or inconclusive.

SMILES	LmPK inh	Tb PYK inh	Shiga toxin inh	CHX counter	Giardia FBPA inh	Sm TGR block
CCCCCCC(=O)Oc1cccc(C2=CC(=O)CC(C)(C)C2=O)c1	.	4%	.	.	.	.
O=C(CSCC(=O)Nc1nc(-c2ccc3c(c2)OCO3)cs1)Nc1nccs1	1%	0%	6	-2	-7%	7%
COCc1cc(=O)[nH]c(Nc2nc(C)c3ccccc3n2)n1	0%	1%	-19	-2	-8%	-6%
COc1ccc(/C=N/n2c(-c3cccs3)n[nH]c2=S)cc1	-22%	1.3µM*	-14	-2	4%	?
O=C(CC1CCCCC1)NC1CCCC1	-14%	-2%	26	19*	5%	9%
CCCN1C(=O)c2ccccc2CC1(C)C(=O)NC1CCCCC1 (stereo not drawn)	.	1%	.	.	.	?
COc1ccc(C2CC(=O)N(CC(=O)NCC3CCCO3)c3ccccc3S2)cc1OC (stereo not drawn)	0%	-1%	18	25*	3%	7%
CC1(C)OC(=O)C(=NNc2ccc(O)cc2)C(=O)O1	2%	4%	42	13*	-1%	-24%
Cc1cc(OC(=O)c2c(Cl)cc(Cl)cc2Cl)nc(C)n1	0%	-1%	-4	-2	0%	2%
Cc1cccc(N2CCN(C(=O)Cn3c(=O)c4cccn4c4ccc(F)cc43)CC2C)c1 (stereo not drawn)	.	0%	.	.	.	?
COC(=O)NCC(C)OC(=O)Nc1cccc(Cl)c1 (stereo not drawn)	2%	-6%	20	11*	0%	-4%
CCOC(=O)c1sc(NC(=O)c2cccc(S(=O)(=O)N(CC)CC)c2)cc1C	-5%	5%	-8	0	1%	3%
Cc1cccn2c(=O)c3cc(C(=O)NC4CCCC4)sc3nc12	-4%	-2%	-23	19*	.	12%
Cc1nc(C(=O)NNC(=O)c2ccc(Cl)cc2)c(C(F)(F)F)o1	4%	3%	8	-2	?	-3%
CCn1c(SCc2ccc(C(=O)Nc3nccs3)cc2)nnc1-c1ccc(N)cc1	-4%	2%	46	20*	0%	4%
Nc1ccc(-c2cn3cccnc3n2)cc1	-1%	3%	76	17*	-1%	-2%
Cc1cccc(NC(=O)Cc2noc3ccccc23)c1	-4%	-13%	74*	48*	-2%	5%
CCOC(=O)/C(C#N)=C/C1=C(N2CCOCC2)CC(C)(C)OC1	-4%	0%	-6	1	1%	28µM*
Cc1ccccc1N1CCN(C(=O)CCN2C(=O)c3ccccc3C2=O)CC1	-2%	-16%	49*	23*	4%	10%
CCC(=O)NC(=S)Nc1ccc(-c2nc3ccccc3s2)cc1	-3%	-1%	69*	49*	0%	5%
Cc1cc(NC(=O)c2cccc(Br)c2)n[nH]1	.	6%	.	.	.	9%
COc1ccc(CCNC(=O)CSc2nc(-c3ccc(F)cc3)cc(C(F)(F)F)n2)cc1OC	.	2%	.	.	.	3%
O=C(COC(=O)c1c2c(nc3ccccc13)/C(=C/c1ccco1)CC2)NC1CCCC1	-1%	-12%	-8	-2	?	5µM*
COc1ccc(C(=O)NCCS(=O)(=O)NCc2ccco2)cc1	.	3%	.	.	.	45µM*
Cc1[nH]c2ccccc2c1C(=O)COC(=O)C1CCC1	1%	-2%	40	23*	-2%	3%
SMILES	LmPK inh	Tb PYK inh	Shiga toxin inh	CHX counter	Giardia FBPA inh	Sm TGR block
COc1cc(SC)ccc1C(=O)NC(C)C	-1%	-6%	23	4	-5%	27%
NC(=O)c1c(NC(=O)c2cccnc2)sc2c1CCCCC2	-4%	7%	.	3	-8%	-1%
Cc1nn(C)c(C)c1CNC(=O)Nc1cccc(Cl)c1	15%	3%	114*	57*	0%	1%
Cc1ccc2nc(-c3ccc(NC(=O)CCN4C(=O)c5ccccc5C4=O)cc3)sc2c1	1%	-16%	79*	55*	-4%	-2%
C#CCOCCOCCOCCNc1nc(N2CCN(C(=O)[C@H]([C@@H](C)CC)n3cc([C@@H](N)CC(C)C)nn3)CC2)nc(N2CCN(C(=O)[C@H]([C@@H](C)CC)n3cc([C@@H](N)CC(C)C)nn3)CC2)n1	3%	-2%	1	2	-10%	28µM*
Brc1ccc2nc(-c3cccs3)c(NCC3CCCO3)n2c1 (stereo not drawn)	-19%	-2%	56*	32*	?	-26%
CCCCN1C(=O)c2ccc(C(=O)Nc3cccc(C)c3C)cc2C1=O	14%	-5%	4	-3	7%	2%
Cc1ccccc1-c1nc(CS(=O)CC(=O)NC2CCCCC2)c(C)o1 (stereo not drawn)	-1%	-10%	11	8	.	40µM*
Cc1ccc(NC(=O)c2sc3nc4c(cc3c2N)CN(Cc2ccccc2)CC4)cc1	.	-3%	.	.	.	2%
C1=CC(Cc2cncs2)c2ccccc21 (stereo not drawn)	.	0%	.	.	.	50µM*
O=C(OCc1cc(=O)n2c(n1)sc1ccccc12)c1ccc(O)cc1	3%	-2%	27	36*	7%	-2%
COCCCNc1ncnc2c1sc1nc(-c3ccco3)c3c(c12)CC(C)(C)OC3	5%	-7%	27	0	-2%	16µM*
CC(=O)Oc1ccc2occ(C(=O)c3ccccc3)c2c1	.	-5%	.	.	.	.
Cc1ccc(-n2nnc3c(sc4nc(C)c(C)cc43)c2=O)cc1Cl	.	-7%	.	.	.	-2%
CC(=O)N/N=C/c1ccc([N+](=O)[O-])o1	.	-7%	.	.	.	.
CCC(C(=O)O)C1CCC(C)C(C(C)C(O)C(C)C(=O)C(CC)C2OC3(C=CC(O)[C@@]4(CC[C@](C)(C5CC[C@@](O)(CC)C(C)O5)O4)O3)C(C)CC2C)O1 (stereo partly drawn)	.	-6%	.	.	13%	.
O=C(COc1ccccc1)NC1CCCCCCC1	3%	2%	44*	28*	.	2%
Cc1ccc(/C=C/C(=O)Nc2nccs2)o1	-23%	?	108*	55*	?	28µM*
CC(C)(C)c1csc(NC(=O)c2cccs2)n1	-7%	1%	71*	44*	-8%	-16%
